For 97 compounds, Potency results are on record in PubChem BioAssay AID504465 (National Center for Advancing Translational Sciences (NCATS), 2011).

The structures appear in SMILES notation. The campaign covered roughly 2,100 compounds. About 210 (10%) were called active. Inconclusive results (about 53%) are left out. The call rests on the fitted dose curve; in most records, active means well fitted inhibition curve with a large enough effect; inconclusive means small, poorly fitted or top-dose-only effect, or effect the other way; inactive means no such curve, though single readings can be large or run the other way. The list shows a part of the results. Where a call stands in place of a potency, no number is given.
Potency means the concentration at half of the fitted maximal effect.

This test can be described thus: IN Cell qHTS Assay for Inhibitors of the mTORC1 Signaling Pathway in MEF (Tsc2-/-, p53-/-) Cells: Sytravon. Further: nearly all actives have a fitted effect of over 60% in size. Particulars: phospho-rpS6 immunofluorescence, 24 h; series mostly up to 38.3 µM. A digest of the protocol:
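Tsc2-/-, p53-/- MEFs (empty-vector) treated with compound 24 h at 37 degree Celsius, then fixed and stained for phospho-rpS6 Ser235/236 (Alexa-488) plus Hoechst. Reported as % positive cells, thresholds set against 7.5 nM rapamycin and DMSO wells.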
As for `Cc1nc2nncn2c(NCc2ccc(Cl)cc2)c1C`, the Potency entry is “inactive”.

As for `Cc1cc(N2CCN(C)CC2)nc2ccc(NC(=O)c3ccc(C(C)(C)C)cc3)cc12`, the Potency is 1.85 µM (active). Then `COc1cccc(NC(=O)CSc2c3c(nc4ccccc24)CCCC3)c1`, with “inactive”; and `CCC1CCc2nc3sc(C(=O)Nc4ccc(C)cc4)c(N)c3cc2C1` (configuration not stated), with 5.21 µM (active); and `O=C(NCC1CCN(Cc2ccccc2Cl)CC1)c1cc2ccc3cccnc3c2[nH]1`, with “inactive”. The value for `CCCn1c2ccccc2c2cnn(CC(=O)N(CCCOC)Cc3ccco3)c(=O)c21` was “inactive”; that for `COc1ccc(Br)c(C(=O)Nc2cc3c(cc2N2CCCC2)n(C)c(=O)c(=O)n3C)c1` was “inactive”; that for `O=C(NCCc1csc(-c2cccnc2)n1)c1cccc(C(F)(F)F)c1` was “inactive”. Then `COC(=O)COc1ccc(-c2nnc(Nc3ccc(O)cc3)c3ccccc23)cc1`, with “inactive”; and `COc1ccc2ncc3c(-c4ccc(C)c(C)c4)nn(CC(=O)Nc4ccccc4)c3c2c1`, with “inactive”.

As for `Cc1c(C(=O)OC2CCC(C)CC2)[nH]c2c1C(=O)CC(c1ccc(F)cc1)C2` (configuration not stated), the Potency entry was “inactive”. The value for `CC(C)S(=O)(=O)c1oc(-c2cccs2)nc1S(=O)(=O)c1ccc(F)cc1` was 0.927 µM (active). Then `Cc1ccc(NC(=O)CSc2nc(-c3cccs3)cc(C(F)(F)F)n2)cc1C`, with “inactive”; and `Cc1cc(C)c(NS(=O)(=O)c2ccc(-c3cnc(C4CC4)o3)cc2)c(C)c1`, with 11.7 µM (active); and `Cc1cccc(C)c1Nc1c(-c2ccsc2)nc2cccc(C)n12`, with “inactive”.

As for `Cc1ccc(-n2c(SCc3ccccc3C)nc3[nH]ncc3c2=O)cc1C`, the Potency result was “inactive”. Then `COc1ccccc1CNS(=O)(=O)c1ccc(-c2cnc(C3CC3)o2)cc1`, with “inactive”. With `COc1ccccc1N1CCN(CC(O)COc2ccc(C)cc2C(C)(C)C)CC1` (configuration not stated), the Potency entry is “inactive”.

As for `CCOC(=O)c1ccc2c(c1)N(Cc1cccc([N+](=O)[O-])c1)C(=O)c1ccccc1S2`, the Potency result is “inactive”. The value for `Cc1cccc(-n2ncc3c(Nc4c(C)cc(C)cc4C)ncnc32)c1` was 3.69 µM (active). Then `COc1ccc(NC(=O)CCCN2C(=O)CCn3nc(-c4cn(C)c5ccccc45)cc32)cc1`, with “inactive”; and `c1ccc(N2CCN(c3ncnc4c3nc3n4CCCCC3)CC2)cc1`, with “inactive”; and `Cc1ccccc1Oc1nc2ccccn2c(=O)c1/C=C(\C#N)c1nc2ccccc2[nH]1`, with “inactive”. The value for `O=C(CCS(=O)(=O)c1nc(-c2cccs2)cc(C(F)(F)F)n1)Nc1cc(Br)ccc1O` was 7.36 µM (active).

Turning to `Cc1nc2scc(C)n2c(=O)c1S(=O)(=O)Nc1ccc(N2CCN(S(C)(=O)=O)CC2)cc1`, the Potency entry was “inactive”. The value for `COc1ccc(NC(=O)c2ccc3c(c2)c(C)c(C)n3Cc2ccc(F)cc2)cc1` was 10.4 µM (active); that for `Cc1ccccc1Nc1c(-c2ccc(Cl)s2)nc2cccc(C)n12` was “inactive”; that for `O=c1c2ccccc2n(Cc2c(F)cccc2Cl)c(=O)n1Cc1ccccc1` was “inactive”.

In the case of `CCOc1ccc(NC(=O)Cn2c(=O)n(CCCCCC(=O)NCc3ccccc3)c(=O)c3sccc32)cc1`, the Potency result was “inactive”.

Regarding `CCN(CCCNC(=O)c1cc2c(=O)[nH]c3ccccc3c2s1)c1ccccc1`, the Potency result is “inactive”.

As to `COc1ccc2nc(NC(=O)c3nc(S(=O)(=O)Cc4ccccc4)ncc3Cl)sc2c1`, the Potency was 5.85 µM (active). Then `COc1ccccc1CNC(=O)CCCn1c(=O)c2ccccc2n(Cc2ccc(F)cc2)c1=O`, with “inactive”; and `Nc1c(C(=O)c2ccc(F)cc2)sc(Nc2ccccc2F)c1S(=O)(=O)c1ccc(Br)cc1`, with “inactive”; and `CCN1CCN(CCCNC(=O)c2cc3c(s2)-c2c(C)cccc2OC3)CC1`, with 14.7 µM (active). The value for `CC(=O)Nc1c(C(=O)Nc2ccccc2F)oc2ccccc12` was “inactive”. The value for `Clc1cccc(CSc2ccc(-c3cccs3)nn2)c1` was “inactive”. In the case of `COc1ccc(NC(=O)c2ccco2)cc1NC(=O)COc1ccc(Cl)c(C)c1`, the Potency result was “inactive”. As to `CSc1ccccc1NC(=O)CCS(=O)(=O)c1nc(-c2cccs2)cc(C(F)(F)F)n1`, the Potency result is “inactive”. Then `CCOc1ccc(CNCc2c(C(=O)O)n(Cc3ccccc3C)c3cc(OC)ccc23)cc1OC`, with “inactive”.

As for `Cc1ccc2c(CNCCc3ccc(Cl)cc3)c(C(=O)O)n(Cc3ccc(F)cc3)c2c1`, the Potency result was “inactive”. Then `Cc1ccc(NC(=O)N2CC3CCCN3c3ccccc32)cc1Cl` (configuration not stated), with “inactive”; and `CCc1ccc(C(=O)CC2(O)C(=O)N(Cc3ccc(C)cc3)c3ccccc32)cc1` (configuration not stated), with “inactive”; and `O=C(COC(=O)c1cccc(NC(=O)c2ccc(Br)cc2)c1)c1ccc(Br)cc1`, with “inactive”. `CCc1c(C)nc2nncn2c1NCc1ccc(Cl)cc1`: the Potency entry was “inactive”. Take `O=C(Cn1c(=O)c2cccn2c2ccc(F)cc21)NCc1cccc(Cl)c1`: the Potency entry is “inactive”. Then `CN(C)c1ccc(NC(=O)Cn2cc(S(=O)(=O)Cc3ccccc3Cl)c3ccccc32)cc1`, with 10.4 µM (active). On to `O=C(Nc1ccc(Br)cc1)c1cc(S(=O)(=O)NC2CCCC2)ccc1F`, for which the Potency result is “inactive”. For `CC1CCCCN1S(=O)(=O)c1cc2c(=O)nc3ccccn3c2cc1Cl` (configuration not stated), the Potency result is “inactive”. Then `CCOc1cc(C2c3c(-c4ccc(Br)cc4)n[nH]c3C(=O)N2c2ccc(Cl)cc2)ccc1O` (configuration not stated), with “inactive”; and `Cc1ccc(NC(=O)c2cc(S(=O)(=O)N3CCc4ccccc43)ccc2F)cc1Cl`, with “inactive”. The value for `COc1cc(C2CC(=O)Nc3cc4c(cc32)OCCO4)cc(OC)c1O` (configuration not stated) was “inactive”. The value for `CCOc1ccccc1CNC(=O)CCc1cn(C)c2ccccc12` was “inactive”; that for `COc1ccc(-c2ccc3c(N)c(C(=O)Nc4cccc(C)c4)sc3n2)cc1` was 13.1 µM (active). `Cc1cccc(-c2nc3cc(NC(=O)Cc4ccc(Cl)cc4)ccc3o2)c1`: the Potency result is “inactive”. The value for `COc1ccc(Cl)cc1NC(=O)c1c(NCc2ccc(C)o2)sc2c1CCC(C)C2` (configuration not stated) was “inactive”; that for `COc1ccc(-n2nnnc2C2CCN(S(=O)(=O)c3cc(Cl)ccc3OC)CC2)cc1` was “inactive”. Then `CCOc1cc(CNCCSc2nnnn2-c2ccccc2)ccc1OC`, with “inactive”; and `CCOC(=O)c1c(C)oc2ncnc(Nc3cc(Cl)ccc3OC)c12`, with “inactive”; and `CC(C)(C)c1ccc(S(=O)(=O)NCc2ccc3c(c2)CCN3C(=O)c2ccccc2)cc1`, with “inactive”. Regarding `CCSc1ncc(Cl)c(C(=O)Nc2ccc(S(=O)(=O)N3CCCCC3CC)cc2)n1` (configuration not stated), the Potency result was “inactive”.

For the compound `Cn1ncc2c(NCc3cccc(Cl)c3)ncnc21`, the Potency result was “inactive”. The value for `COc1ccc(S(=O)(=O)NC2(C(F)(F)F)NC(=O)N(CCc3ccc(OC)c(OC)c3)C2=O)cc1` (configuration not stated) was “inactive”; that for `CN(C)C(=O)c1c(NC(=O)c2ccccc2F)sc2c1CCCC2` was “inactive”. Then `COc1ccc(OC)c(NC(=O)c2c(NCc3ccc(C)o3)sc3c2CCC(C)C3)c1` (configuration not stated), with “inactive”; and `CCOC(=O)c1ccc(N2C(=O)c3n[nH]c(-c4cccs4)c3C2c2ccc(CC)cc2)cc1` (configuration not stated), with “inactive”.

`c1ccc(CNc2ncnc3[nH]ncc23)cc1`: the Potency result is “inactive”. For the compound `Cc1ccc(S(=O)(=O)c2nnn3c2nc(NCc2cccs2)c2sccc23)cc1`, the Potency result was “inactive”. Then `CC1CCCCN1CCCNC(=O)c1cc(Sc2cccc(Cl)c2)nc2ccccc12` (configuration not stated), with “inactive”; and `O=C1c2[nH]nc(-c3ccccc3O)c2C(c2ccc(Cl)cc2)N1Cc1ccco1` (configuration not stated), with “inactive”. Consider `Cc1ccccc1CN1C(=O)C(O)(CC(=O)c2ccccc2)c2cc(Cl)ccc21` (configuration not stated), for which the Potency result was “inactive”. Consider `CC1CCc2nc3ncn(CC(=O)Nc4cccc(C#N)c4)c(=O)c3cc2C1` (configuration not stated), for which the Potency result was “inactive”.

`CCc1nn(CC(=O)NCc2ccccc2Cl)c(=O)c2cccn12`: the Potency was 3.29 µM (active). `Cc1ccc2nc(N3CCC(C(=O)N4CCN(c5cccc(Cl)c5)CC4)CC3)[nH]c2c1`: the Potency entry was “inactive”. The value for `CCOC(=O)Cn1c(=O)n(C2CCCCC2)c2nc(-c3cccc(C)c3)nc(C(N)=O)c21` was “inactive”. As for `COc1ccc(-c2nc(S(=O)(=O)c3ccc(C)cc3)c(N3CCCCC3)o2)cc1`, the Potency is 13.1 µM (active). The value for `COc1ccc(Cl)cc1NC(=O)c1c(NCc2cccnc2)sc2c1CCC(C)C2` (configuration not stated) was “inactive”; that for `COc1cc(NC(=O)Cn2ccc3ccccc3c2=O)cc(OC)c1OC` was “inactive”; that for `O=C(NCC1CCN(Cc2ccccc2F)CC1)Nc1ccc(F)c(Cl)c1` was “inactive”. Then `COC(=O)c1ccc([C@H]2Nc3ccc(S(=O)(=O)Nc4ccc(F)cc4)cc3[C@H]3C=CC[C@H]32)cc1`, with “inactive”; and `CCCCNC(=O)c1cc(-c2cccnc2)nc2ccc(S(=O)(=O)NCCCC)cc12`, with “inactive”; and `COc1ccc(CCNC(=O)c2cc3n(n2)CCCN(Cc2ccc(C)cc2)C3=O)cc1OC`, with “inactive”. Then `COc1ccc(-n2nc3c(N4CCCC(C(=O)NCc5ccccc5C)C4)nnc(C)c3c2C)cc1` (configuration not stated), with 5.85 µM (active); and `COc1ccc(-c2cc(C(F)(F)F)nc(S(C)(=O)=O)n2)cc1`, with 11.7 µM (active); and `CCOc1cccc(NC(=O)C2CC(=O)N(CC)C(=Nc3ccc(F)cc3)S2)c1` (configuration not stated), with “inactive”.

With `COc1ccc(CCN2C(=O)c3[nH]nc(-c4ccccc4O)c3C2c2cccc(OC)c2)cc1` (configuration not stated), the Potency is 20.7 µM (active). Then `Cc1scc(CN2CCN(c3ccccc3F)CC2)c1C`, with “inactive”; and `C=CCc1ccc(OCc2ccc(C(=O)Nc3ccc(NC(C)=O)cc3)o2)c(OC)c1`, with “inactive”; and `Cc1cccc(Cc2c(C)nc3nc(SCC(=O)NCc4ccc(F)cc4)nn3c2C)c1`, with “inactive”. The value for `Cc1ccc(-c2nc3scc(CCNC(=O)c4cccc(Br)c4)n3n2)cc1` was “inactive”.

For the compound `CCOC(=O)c1cc(-c2ccccc2)n(-c2cccc(C(=O)N(C)c3ccc(C)cc3)c2)c1C`, the Potency entry was “inactive”. Take `CCOc1ccccc1NC(=O)CN1C(=O)C(=O)c2ccccc21`: the Potency result is “inactive”. Then `CCOC(=O)c1cc(-c2ccccc2)n(CCC(=O)Nc2ccc(C(F)(F)F)cc2)c1C`, with “inactive”; and `CCCN1CCN(CCCNC(=O)c2ccc3c(c2)sc2nc(-c4ccc(OCC)cc4)cn23)CC1`, with 1.85 µM (active). The value for `COc1cccc(NS(=O)(=O)c2ccc3c(c2)CCCN3C(=O)C2CCC2)c1` was “inactive”; that for `Cc1n[nH]c(C)c1S(=O)(=O)N(CC(=O)Nc1ccc(C(F)(F)F)cc1)c1ccc(C(C)C)cc1` was “inactive”; that for `COc1ccccc1C(=O)Nc1sc(Nc2ccccc2)nc1C(N)=O` was 18.5 µM (active). The value for `Cc1ccc(CN2CCCn3nc(C(=O)NCc4ccccc4Cl)cc3C2=O)cc1` was “inactive”.
